# G9a inh: qHTS Assay for Inhibitors of Histone Lysine Methyltransferase G9a. G9a H3K9 monomethylation, AlphaScreen, 2 h. Potency, µM (highest dose often 102 µM), without a hit: at the top dose activity, negative = inhibition, most hits filed as inhibitors. actives 8.8% (n = 350,000). AID 504332, 2011; also: potency is read from the fitted curve at half-maximal effect; nearly all actives have a fitted effect of over 75% in size
# Target sequence (Q96KQ7 913-1193 limits assumed): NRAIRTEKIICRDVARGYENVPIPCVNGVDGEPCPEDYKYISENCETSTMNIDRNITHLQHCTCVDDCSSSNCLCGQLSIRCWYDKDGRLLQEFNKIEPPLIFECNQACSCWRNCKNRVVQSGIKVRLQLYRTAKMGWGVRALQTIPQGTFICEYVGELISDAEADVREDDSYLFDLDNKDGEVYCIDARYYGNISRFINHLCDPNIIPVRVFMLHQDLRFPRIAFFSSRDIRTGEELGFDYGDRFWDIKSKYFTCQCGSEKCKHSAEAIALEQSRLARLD
#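 Compounds were preincubated with 20 nM G9a for 15 min, after which biotinylated H3K9 peptide (500 nM) and SAM (20 uM) started a 2 h room-temperature reaction. Monomethylated product was quantified by antibody-based AlphaScreen chemiluminescence.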
# Tau fluor cs: Counterscreen qHTS for Inhibitors of Tau Fibril Formation, Fluorescence Polarization; tau K18 P301L Alexa594 fluorescence, heparin fibrillization; Potency, µM (titrated, usually from 57.7 µM), for inactives: at the highest dose activity change, negative = decrease; actives 0.93% (n = 280,000); also: potency is read from the fitted curve at half-maximal effect; nearly all actives have a fitted effect of over 55% in size
#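 Human K18 P301L tau (15 uM unlabeled plus 0.24 uM Alexa 594-labeled, final) in 100 mM sodium acetate pH 7 was mixed with compound and 20 uM heparin and incubated 6 hr at 37 C.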
# FBPA coupling cs: qHTS Assay for Inhibitors of Fructose-1,6-bisphosphate Aldolase from Giardia Lamblia: Coupling assay counterscreen; AID 2472, 2010; activity change, negative = inhibition, % at 58.2 µM, hits read low; coupling enzyme system counterscreen, AmpLite Red fluorescence; actives 0.67% (n = 290,000); in the data active = activity change below about -30%
#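 Activity here indicates interference with the coupling reaction, not aldolase inhibition. Compounds at 57.5 uM final met coupling enzymes for 10 min at RT; substrate and AmpLite Red detection followed, with a 525/598 nm fluorescence read after 20 min.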
# Tau ThT inhib: qHTS for Inhibitors of Tau Fibril Formation, Thioflavin T Binding. actives 2.1% (n = 270,000). Microtubule-associated protein tau (Homo sapiens), P10636. recombinant tau K18 P301L (four-repeat tau fragment), heparin-induced fibrillization, ThT fluorescence. AID 1460, 2008. Potency, µM (titrated, usually from 57.4 µM), inactives show at the highest dose activity, negative = inhibition, usual class: inhibitors; also: potency is read from the fitted curve at half-maximal effect; nearly all actives have a fitted effect of over 55% in size
# Target sequence (P10636 561-689 P618L limits assumed): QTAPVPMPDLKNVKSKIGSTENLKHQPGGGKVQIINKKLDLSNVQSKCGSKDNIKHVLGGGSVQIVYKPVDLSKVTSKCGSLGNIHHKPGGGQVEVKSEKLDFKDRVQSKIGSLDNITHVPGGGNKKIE
#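 K18 P301L tau (15 uM + 0.24 uM Alexa 594-tagged), heparin 20 uM, NaOAc pH 7, 6 h 37 C; ThT 30 uM, 1 h RT, ex 450/em 510 nm.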
# Tau fibril FP: qHTS for Inhibitors of Tau Fibril Formation, Fluorescence Polarization; Microtubule-associated protein tau (Homo sapiens), P10636; K18 P301L tau heparin fibrillization, Alexa594 FP, 6 h; Potency, µM (titrated, usually from 57.7 µM), for inactives: at the top dose activity, negative = inhibition, usual class: inhibitors; actives 0.39% (n = 280,000); also: potency is read from the fitted curve at half-maximal effect; nearly all actives have a fitted effect of over 55% in size
#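 Recombinant K18 P301L […], labeled with Alexa 594 at 0.24 uM over 15 uM unlabeled; heparin inducer 20 uM final; 37 C, 6 hr; FP endpoint.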
# Sfp PPTase inh: qHTS Assay for Inhibitors of Bacillus subtilis Sfp phosphopantetheinyl transferase (PPTase); Potency, µM, for the others: largest response in the series, negative = inhibition, actives largely listed as inhibitors; AID 1490, 2009; Biochemical Sfp PPTase activity, qHTS; actives 3.5% (n = 310,000); 4'-phosphopantetheinyl transferase ffp (Bacillus subtilis), Q9F4F7;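 also: the enzyme is Sfp with the accession as filed and its product quenches rhodamine fluorescence; potency is read from the fitted curve at half-maximal effect; 0% = enzyme reaction without inhibitor and -100% = no enzyme wells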
#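 Fluorescence-quenching assay with 15 nM Sfp, 5 uM rhodamine-CoA and 12.5 uM BHQ-2-labelled ybbR peptide in pH 7.6 Hepes/MgCl2 buffer. Enzyme was pre-incubated with compound for 15 min at room temperature. Rate was taken from the 30-min fluorescence change (525/598 nm).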
# * marks the source's active call; other numbers are inactive results; ? = inconclusive; . = not tested or not shown; [ ] = another dose, or the depositor's remark. Rows were chosen to be rich in hits. Some 11% of all compounds tested hit in one or more screens of this group. Unless noted, calls follow the shape of the dose curve; as a rule, active = well fitted curve in the direction sought with a large enough effect; inconclusive = small, poorly fitted or top-dose-only effect, or another doubt; inactive = no such curve, though single readings can be large; an effect the other way counts as inactive or inconclusive. Unless noted, % is scaled to controls: 0 for no effect and ±100 for the full control effect.
SMILES,G9a inh,Tau fluor cs,FBPA coupling cs,Tau ThT inhib,Tau fibril FP,Sfp PPTase inh
Cc1cccn2c(=O)c(/C=C3\SC(=S)NC3=O)c(NCCCN3CCOCC3)nc12,12.6µM*,-9.2%,-3.6,?,?,3.98µM*
Cc1nc2nc[nH]c2cc1Br,-7.4%,-8.5%,3.0,-3.9%,-2.7%,6.3%
CCCCCC(=O)N(O)C1CC(=O)N(c2ccccc2)C1=O (stereo not given),1.41µM*,2.1%,6.0,?,0.8%,12.6µM*
CCc1cccc(C)c1NC(=S)NCCc1c(C)[nH]c2ccc(C)cc12,44.7µM*,?,-1.2,?,16.0%,14.1%
COc1ccc(S(=O)(=O)N/N=C(/C)c2ccco2)cc1,55.4%,.,.,.,.,-6.4%
CCOc1ccccc1N1CCN(c2nc3ccccc3nc2C(C#N)C(=O)OC)CC1 (stereo not given),.,-15.4%,-16.6,?,3.0%,-0.8%
O=C(CSc1nc(-c2ccc(F)cc2)[nH]c1-c1ccccc1)NCC1CCCO1 (stereo not given),-47.1%[59 µM],?,.,-10.6%,10.1%,.
CCN1C(=O)N[C@@H](c2cccc(F)c2)C(C(C)=O)=C1C,.,-3.7%[11.6 µM],-2.6,7.2%[11.5 µM],1.5%[11.6 µM],6.9%
CCC1(C(=O)OC)CCc2c(cc(OC)c3ccccc23)C1=O (stereo not given),.,-24.2%,-3.9,?,-13.8%,2.7%
Cc1cccc(CNC(=O)c2ccc(NC(=O)N3CCSc4ccccc43)cc2)c1,9.4%[59 µM],-26.6%,.,2.5%,?,.
COc1cc(C2CC(=O)N(c3ccc(C)c(Cl)c3)C3=C2C(=O)OC3)cc(OC)c1OC (stereo not given),-24.1%[59 µM],-11.9%,.,-9.4%,-1.2%,.
CC(=O)NNc1nc(-c2ccc(C)cc2)cs1,31.6µM*,-16.3%,0.2,?,-4.4%,39.8µM*
CC(C)Cc1c(O)nc(SCCN2CCOCC2)[nH]c1=O,2.3%,-7.6%,-1.6,-8.9%,-0.2%,6.5%
O=C(Cc1cccs1)Nc1ccc(S(=O)(=O)N2CCCCC2)cc1,8.91µM*,-18.3%,2.9,-0.2%,11.4%,-2.1%
CCCCCC(=O)N[C@@H](c1ccccc1)[C@@H](O)C(=O)O[C@H]1C[C@@]2(O)[C@@H](OC(=O)c3ccccc3)C3[C@](C)(C(=O)[C@H](OC(C)=O)C(=C1C)C2(C)C)[C@@H](O)C[C@H]1OC[C@@]31OC(C)=O (stereo not given in full),15.3%,.,0.6,.,.,16.2%
Cc1cc(Nc2cccc(C(F)(F)F)c2)nc2ccc(NC(=O)c3ccc(N(C)C)cc3)cc12,-21.0%[59 µM],3.55µM*[quencher],.,3.55µM*,-8.6%,.
CCN(CC)S(=O)(=O)c1ccc(N2CCCC2)c(NC(=O)c2ccc(OC)cc2OC)c1,28.2µM*,4.4%,-4.7,6.7%,-0.4%,79.4µM*
CC(C)C(=O)Nc1nc(-c2ccc([N+](=O)[O-])cc2)cs1,2.0%[59 µM],-3.0%,-6.3,-14.4%,3.7%,11.7%
S=c1[nH]ncc2ccccc12,44.7µM*,5.9%,2.1,-0.3%,4.0%,-17.8%
C/C=C/C(=O)Nc1cccc(C2=NOC3(C2)C[C@@H](C(N)=O)N(C(=O)c2cc([N+](=O)[O-])cc([N+](=O)[O-])c2)C3)c1 (stereo not given in full),-7.0%[12.7 µM],-3.8%,-6.7,-4.7%,2.9%,?
CCCCOC(=O)C1CCCC(C(=O)OCCCC)N1 (stereo not given),50.1µM*,-9.8%,1.8,-8.8%,-3.6%,15.6%
O=C1C2C3C=CC(C3=C(c3ccccc3)c3ccccc3)C2C(=O)N1Cc1ccccc1 (stereo not given),39.8µM*,1.2%,-0.3,1.0%,-1.6%,50.1µM*
O=C(Cn1c(=O)c2cc(Cl)ccc2n2nncc12)Nc1ccccc1,1.5%[59 µM],-3.9%,.,4.7%,-8.9%,.
O=C(CC1(O)C(=O)Nc2ccccc21)c1cccc(Br)c1 (stereo not given),-3.0%[59 µM],-8.9%,-1.5,-8.0%,-12.4%,3.1%
Cc1ccc2nc(/C(C#N)=C\c3ccc(N4CCOCC4)o3)[nH]c2c1,10µM*,?,0.0,12.6µM*,?,-3.7%
SMILES,G9a inh,Tau fluor cs,FBPA coupling cs,Tau ThT inhib,Tau fibril FP,Sfp PPTase inh
CCC(Sc1nc2ccccc2c2nc(CCc3c(C)n[nH]c3C)nn12)C(=O)Nc1ccc(F)cc1 (stereo not given),-0.4%[59 µM],-9.0%,.,-7.4%,-11.5%,.
CCOC(=O)NC1C=CS(=O)(=O)C1 (stereo not given),50.1µM*,-1.3%,0.2,-10.1%,3.7%,11.1%
Cc1cccc(NC(=O)c2c(NC(=O)c3cccs3)sc3c2CCC(C)C3)c1 (stereo not given),69.8%[59 µM],-16.1%,.,-3.8%,-5.3%,.
Cc1ccc(NC(=O)CNCc2cccs2)cc1Br,17.8µM*,.,2.2,.,.,-18.0%
O=C(O)CCCCCCCCc1cn(CCc2c[nH]c3ccccc23)nn1,28.2µM*,.,9.9,.,.,-15.9%
c1csc(-c2nc3c4ccccc4c4ccccc4c3[nH]2)c1,-8.5%[59 µM],12.6µM*[quencher],-9.3,?,?,5.7%
N#Cc1c(N)[nH]c(=S)c(C#N)c1-c1ccccc1,1.12µM*,-18.6%,-2.4,?,?,39.8µM*
O=C1NC(=O)/C(=C\c2ccc(Sc3ccc(Cl)cc3)o2)N1,-39.9%[59 µM],-13.0%,1.3,-15.4%,-2.5%,-14.0%
C#CCN(C(=O)CC1C(=O)NCCN1C/C=C/c1ccccc1)C1CCCCC1 (stereo not given),3.0%,-8.7%,-0.4,-10.4%,-3.3%,-0.2%
Cc1cccc(NC2=C(C#N)C(=O)NC3(CCCC3)S2)c1,?,-0.2%,3.9,?,?,17.8µM*
CCOc1ccc(N2CC(NC(=O)Cc3ccccc3)CC2=O)cc1 (stereo not given),4.9%[59 µM],-11.5%,.,-10.8%,-4.7%,.
COc1ccccc1NC(=O)Nc1nc(CC(=O)Nc2ccc(N(C)C)cc2)cs1,11.2µM*,.,.,.,.,.
CCOC(=O)c1c(-c2ccc(C)cc2)csc1NC(=O)c1cc(-c2ccc(C)c(F)c2)on1,-12.7%[59 µM],-4.4%,.,-5.6%,3.7%,.
CC(C)(C=O)C1=CC(=O)c2ccccc2C1=O,1.78µM*,?,-63.2*,8.91µM*,?,6.31µM*
COc1ccc(N2CCN(C(=O)C(=O)c3c(C)n(C)c4ccccc34)CC2)cc1,5.01µM*,-14.2%,0.1,-13.2%,14.7%,4.1%
CC(=O)c1ccc(N2CCN(S(=O)(=O)c3ccc4c5c3CC(=O)N5CC(C)S4)CC2)cc1 (stereo not given),44.7µM*,.,-27.0,.,.,-7.4%
CCCn1c(C)nc2c(NCCN3CCCC3)nc(C)nc21,.,0.7%,4.5,?,9.6%,17.4%
NC(=O)C1(N2CCCCC2)CCN(C(=S)Nc2ccc(S(N)(=O)=O)cc2)CC1,.,-3.5%,-18.5,-12.6%,-6.4%,3.98µM*

# Screening data: PubChem BioAssay, National Center for Advancing Translational Sciences (NCATS)
